# Source: PubChem
# CYP2C19 activ: activators of human cytochrome P450 2C19 | activation factor at 5 µM | recombinant CYP2C19, luciferin-H EGE luminescence; active compounds read high; 0 = fully inhibited enzyme, 1 = untreated enzyme | P33261 | AID 1025 | 96,000 tested, under 10 active;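 active = activation factor of at least 2 at 5 µM in the primary screen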;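 note: 0 = wells with 2.5 mM tranylcypromine and 1 = vehicle-only wells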
# CYP2C9 inhib: human CYP2C9 inhibition. P11712. CYP2C9 Supersomes, luciferin-H conversion, luminescence. inhibition, % at 5 µM. 96,000 compounds, 20% hits. AID 777;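 active = blocking of liver enzyme CYP2C9 beyond about 50% at 5 µM, limit read from the data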
# Target sequence (P11712 whole entry, looked up): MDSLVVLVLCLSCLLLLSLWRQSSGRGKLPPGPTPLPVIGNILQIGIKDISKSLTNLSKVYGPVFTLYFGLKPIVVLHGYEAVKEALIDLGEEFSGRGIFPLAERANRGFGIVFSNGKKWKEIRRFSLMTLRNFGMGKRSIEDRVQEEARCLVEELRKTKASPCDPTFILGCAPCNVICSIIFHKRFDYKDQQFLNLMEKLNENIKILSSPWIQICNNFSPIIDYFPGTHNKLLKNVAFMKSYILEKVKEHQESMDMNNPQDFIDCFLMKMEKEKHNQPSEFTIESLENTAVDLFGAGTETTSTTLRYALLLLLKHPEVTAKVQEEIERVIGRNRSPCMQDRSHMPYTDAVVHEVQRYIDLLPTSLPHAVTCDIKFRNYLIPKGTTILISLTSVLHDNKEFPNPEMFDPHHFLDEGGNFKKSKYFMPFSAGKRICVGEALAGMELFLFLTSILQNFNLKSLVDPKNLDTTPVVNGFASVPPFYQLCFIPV
# PostGolgi yeast: growth inhibition of a yeast mutant, post-Golgi transport screen; 98,000 compounds, 0.9% hits; post-Golgi transport phenotypic cell assay; AID 739; inhibition, % at 10 µM;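 note: yeast cells grown in 1536-well plates; yeast grown about 18 h at 30C before absorbance read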
# CYP2C19 inh: human CYP2C19 inhibition. CYP2C19 Supersomes, luciferin-H EGE luminescence, 30 min. inhibition, % at 5 µM. 96,000 compounds, 21% hits. AID 778;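 active = CYP2C19 inhibition above a set limit at 5 µM in the primary screen, cut at about 50% in these data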;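 note: plate controls were negative control wells for no effect and 2.5 mM tranylcypromine positive control for full effect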
# CYP2C9 activ: increases human cytochrome P450 2C9 activity; recombinant CYP2C9, luciferin-H conversion, luminescence; active compounds read high; factor 1 = untreated enzyme, 0 = blocked; AID 1024; P11712; 96,000 compounds, 1.4% hits; activation factor at 5 µM;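 active = activation factor of 2 or more for CYP2C9 at a 5 µM dose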;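 note: 0 = sulfaphenazole-blocked wells and 1 = vehicle-only wells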
# PostGolgi ctrl: yeast control strain growth, post-Golgi counter-screen; efflux-deficient yeast background strain, growth absorbance A615, 16 h; inhibition, % at 10 µM; 98,000 compounds, 5% hits; AID 738
# The depositor's hits bear a star; . = no result given. Sampled rows, rich in hits. Any-hit rate of the full collection: about 32%. Cut-off read from the data, not from the text of the source, unless noted: active = inhibition above about 30%; inactive = the rest.
SMILES,CYP2C19 activ,CYP2C9 inhib,PostGolgi yeast,CYP2C19 inh,CYP2C9 activ,PostGolgi ctrl
C=C(C)CSc1nnc([C@H](CCSC)NC(=O)OC(C)(C)C)o1,0.8,-9,2,21,1.1,1
N#Cc1cn(-c2ccccc2)nc1C(=O)c1ccccc1,0.5,0,12,50*,1,8
c1ccc2c(c1)CCN(CCCNc1nc3ccccc3n3cnnc13)C2,1,-8,4,0,1.1,10
CN(C)Cc1c(O)ccc2occ(C(=O)c3ccccc3)c12,1.1,2,-4,-9,1,8
O=C(Oc1ccc2cccc(OC(=O)N3CCOCC3)c2c1)N1CCOCC1,1,13,-2,1,0.9,2
Cc1cccc(OCCCC(=O)Nc2ccc3c(c2)OCO3)c1,0.3,54*,-6,69*,0.5,6
Cc1nc(SCC(=O)c2cc3ccccc3oc2=O)c(C#N)c(C)c1C(=O)Nc1ccccc1,0.7,51*,-3,30,0.5,1
CCOC(=O)CNc1c(-c2ccc(F)cc2)nc2cnccn12,0.4,38,9,60*,0.6,5
Cc1cc(Nc2ccc(Br)cc2F)n2nc(C)nc2n1,.,.,1,.,.,-5
COc1ccc(-c2ccnc3nc(-n4cccc4)nn23)cc1,0.7,51*,7,26,0.5,12
CCOc1ccc(-c2cc(NC(=O)Cn3ncc4c3-c3ccccc3OC4)on2)cc1OCC,0.3,-14,5,65*,1.1,-9
COc1cc(CN2CCC(C(=O)N3CCN(c4ccccc4F)CC3)CC2)cc(OC)c1O,0.9,70*,9,5,0.3,3
O=C(Nc1ccccc1)C1CC=CCC1C(=O)OCC1CCCO1 (stereo not drawn),0.8,8,22,22,0.9,-4
COc1ccc(NC(=S)NC(NC(=O)c2cccc3ccccc23)C(Cl)(Cl)Cl)c([N+](=O)[O-])c1 (stereo not drawn),0.8,83*,0,19,0.2,14
CC1(C)Cc2c(C#N)c(SCCC#N)nc(N3CCOCC3)c2CS1,0.5,92*,13,51*,0.1,9
CCN(C(=O)COC(=O)C(Cc1ccccc1)N1C(=O)c2ccccc2C1=O)C1CCS(=O)(=O)C1 (stereo not drawn),0.6,26,16,40,0.7,0
CC1=C(C(=O)OC(C)C)C(c2coc3ccccc3c2=O)C2=C(CCCC2=O)N1 (stereo not drawn),0.5,62*,26,46,0.4,3
CC(=O)CC(C)=NCCN=C(C)CC(C)=O,1.1,-8,3,-11,1.1,5
CCOC(=O)c1[nH]c2ccc(OC)cc2c1NC(=O)CN1CCC2(CC1)OCCO2,0.6,12,-1,35,0.9,14
C=CCn1c(SCC(=O)Nc2cc(C)ccc2OC)nnc1-c1ccco1,0,43,-3,98*,0.6,6
Cn1c(CNC(=O)Cc2ccc3c(c2)OCO3)nnc1SCc1ccccc1,0.8,-16,3,21,1.2,9
CC(C)C(=O)Nc1nnc(SCC(=O)NCc2cccs2)s1,1,-2,7,3,1,7
CC1CC(C)CN(S(=O)(=O)c2ccc(C(=O)Nc3nnc(-c4cccs4)o3)cc2)C1 (stereo not drawn),1.1,1,-2,-11,1,23
CCc1ccc(CNC(=O)CN2C(=O)COc3ccccc32)cc1,0.3,-62,3,72*,1.6,10
Nc1nc2c(s1)CC(c1ccccc1)CC2 (stereo not drawn),0.3,45,12,69*,0.6,3
SMILES,CYP2C19 activ,CYP2C9 inhib,PostGolgi yeast,CYP2C19 inh,CYP2C9 activ,PostGolgi ctrl
COc1ccc(NS(=O)(=O)c2cccc3nsnc23)cc1OC,0.2,17,5,82*,0.8,11
COc1ccc(NC(=O)CN(C)S(=O)(=O)c2ccc3c(c2)CCC(=O)N3)c(OC)c1,0.5,-70,-12,55*,1.7,-4
CCOC(=O)C1=C(CSc2nncn2C)NC(=O)NC1c1cc(OCC)ccc1OCC (stereo not drawn),1.2,-23,12,-17,1.2,1
O=C(O)Cn1nnnc1-c1ccc(F)cc1,1,0,-3,-3,1,-4
COc1ccc2[nH]cc(C(=O)CN3CCN(C/C=C/c4ccccc4)CC3)c2c1,1,36,-6,2,0.6,8
CCN(C(=O)c1ccc(C(C)(C)C)cc1)c1nnc(Cn2nnc3ccccc32)s1,0.7,52*,-2,26,0.5,43*
O=C(Cc1ccc(-n2c(=S)[nH]c3ccccc3c2=O)cc1)N1CCN(c2ccccc2)CC1,0.4,4,5,55*,1,13
C=CCn1c(Cc2cccs2)nnc1SCC(=O)c1ccc(F)cc1,0.1,56*,5,93*,0.4,12
COc1ccccc1C(=O)N1CCN=C1c1ccccc1,0.7,-70,-4,33,1.7,3
CCCCN(CC)C(=O)Cc1c(C(=O)O)[nH]c2ccc(Cl)cc12,0,95*,3,96*,0,32*
CSc1nnc(-c2ccccc2N=Cc2c(C)[nH]n(-c3ccc4ccccc4c3)c2=O)c(=O)[nH]1,0.9,19,-13,14,0.8,8
CCCCCCS(=O)[C@H]1CS(=O)(=O)C[C@@H]1S(=O)CCCCCC (stereo partly drawn),1,7,13,4,0.9,-8
CCN1CCN(C(=O)C2c3cc(OC)c(OC)cc3C(=O)N(C)C2c2ccc(SC)cc2)CC1 (stereo not drawn),.,.,-3,.,.,-4
CCOC(=O)C(Sc1ncn[nH]1)c1ccccc1 (stereo not drawn),0.4,26,-2,64*,0.7,13
O=C1CCCN1C(=O)CCC(=O)N1CCCC1=O,1.1,-9,-2,-8,1.1,12
O=C(Cc1ccccc1)NNC(=O)Nc1cccc(Cl)c1,1,-2,4,0,1,11
CCC(=O)Nc1ccc(Cl)c(NC(=O)C(C)C)c1,1,4,0,-1,1,19
O=C(CCCc1ccccc1)N1CCN(c2ccc([N+](=O)[O-])cc2)CC1,0.9,17,3,6,0.8,-1
Cc1cccc(-c2noc(CN(C(=O)c3ccc(Br)o3)C(C)C)n2)c1,0.5,56*,-2,46,0.4,33*
CCOc1cc(/C=C2\C(=O)N(c3nc(-c4ccc(Br)cc4)cs3)N=C2c2ccccc2)ccc1O,0.7,87*,1,25,0.1,31*
CCOc1ccc(N(CC(=O)O)S(=O)(=O)c2cccnc2)cc1,1.1,-18,-4,-7,1.2,19
COc1ccc(OC)c2sc(NC(=O)C(C)C)nc12,0.5,70*,2,46,0.3,18
